DAX1 inh-1 – inhibitors of human orphan nuclear receptor DAX1 (NR0B1); AID 504766; HEK293 Gal4-DAX1 luciferase reporter, luminescence; P51843; inhibition, % at 6.75 µM; 340,000 tested, 0.99% active;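 active = inhibition above the mean over all tested compounds plus 3 SD, cut at about 4.2% in these data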;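 note: 0% = DAX1-transfected cells with DMSO and 100% = empty-vector control cells with DMSO; inhibition shows as a rise in luminescence from relieved DAX1 repression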
DAX1 inh-2 – inhibitors of DAX1 repression of SF-1 activated StAR promoter. inhibition, % at 6.8 µM. HEK293T StAR-luciferase reporter, SF-1/DAX-1 repression relief. 370,000 tested, 1.1% active;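 active = inhibition above the mean over all tested compounds plus 3 SD, cut at about 3.6% in these data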;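 note: 0% = DAX-1 cells with DMSO and 100% = cells lacking DAX-1 with DMSO; higher inhibition means more luminescence from relief of DAX-1 repression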
AHR act – activators of human aryl hydrocarbon receptor | P35869 | AHR-responsive luciferase reporter cells, luminescence | activation, % at 5 µM | 320,000 tested, 2.5% active; in the data active = activation above about 47%;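 note: 0% = vehicle wells and 100% = reference agonist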
Target sequence (P35869 whole entry, looked up): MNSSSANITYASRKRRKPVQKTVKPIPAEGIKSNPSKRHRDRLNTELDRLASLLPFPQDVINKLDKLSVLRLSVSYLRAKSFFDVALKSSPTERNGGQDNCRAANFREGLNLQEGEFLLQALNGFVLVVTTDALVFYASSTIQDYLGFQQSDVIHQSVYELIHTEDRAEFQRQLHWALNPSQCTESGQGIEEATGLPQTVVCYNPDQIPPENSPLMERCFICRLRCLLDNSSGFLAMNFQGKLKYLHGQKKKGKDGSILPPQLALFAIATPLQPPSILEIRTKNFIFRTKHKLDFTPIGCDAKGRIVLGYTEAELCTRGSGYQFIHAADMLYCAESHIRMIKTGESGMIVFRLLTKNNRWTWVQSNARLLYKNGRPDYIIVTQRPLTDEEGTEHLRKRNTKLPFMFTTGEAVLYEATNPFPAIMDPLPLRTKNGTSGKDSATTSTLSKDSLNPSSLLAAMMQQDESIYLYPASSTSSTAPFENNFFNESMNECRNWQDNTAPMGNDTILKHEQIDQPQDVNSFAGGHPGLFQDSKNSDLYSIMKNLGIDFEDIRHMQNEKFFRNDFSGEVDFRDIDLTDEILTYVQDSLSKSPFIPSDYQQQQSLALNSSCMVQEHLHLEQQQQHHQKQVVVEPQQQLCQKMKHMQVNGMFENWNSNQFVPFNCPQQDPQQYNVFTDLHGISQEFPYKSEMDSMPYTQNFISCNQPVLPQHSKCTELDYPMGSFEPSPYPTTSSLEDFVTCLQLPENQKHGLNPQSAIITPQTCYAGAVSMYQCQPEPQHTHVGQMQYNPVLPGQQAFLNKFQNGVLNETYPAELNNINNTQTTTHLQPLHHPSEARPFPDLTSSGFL
hcDAF-12 act – activators of H. contortus DAF-12 nuclear receptor; activation, % at 6.8 µM; 370,000 tested, 1.4% active; HEK293 hcDAF-12 lit1-tk-luc reporter, luminescence; 0% DMSO, 100% Δ7-dafachronic acid;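 active = activation above the mean of all tested compounds plus 3 SD, cut at about 5.5% in these data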;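 note: 100% = response to 3 µM Δ7-dafachronic acid high control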
hgDAF-12 ag – agonists of H. glycines DAF-12 nuclear receptor; HEK293 GAL4-hgDAF12 UAS-luciferase reporter, agonist luminescence; normalized to butyrate control; activation, % at 6.8 µM; 370,000 tested, 1.8% active; AID 687014;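 active = activation above a cutoff set at the mean of all screened compounds plus 3 SD, cut at about 10% in these data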;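 note: 0% = DMSO wells and 100% = sodium butyrate wells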
ssDAF12 agonist – S. stercoralis DAF-12 activation, primary screen; 370,000 tested, 1% active; AID 652126; HEK293 ssDAF-12/GRIP1 lit1-tk-luc reporter, luminescence; % of 3 µM dafachronic acid response; activation, % at 6.8 µM;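 active = activation above the mean over all tested compounds plus 3 SD, cut at about 0.9% in these data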;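 note: 0% = DMSO-only wells and 100% = 3 µM delta7-dafachronic acid wells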
hgDAF12 ag – hgDAF-12 agonism, confirmation assay; activation, % at 6.8 µM; 3,300 tested, 80% active; shares compounds with hgDAF-12 ag; HEK293 GAL4-hgDAF12 luciferase reporter, agonist mode; percent of butyrate response;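 active = mean activation over triplicate wells above the hit cutoff derived from the earlier primary screen, cut at about 11% in these data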;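 note: 0% = DMSO low control and 100% = 2 mM sodium butyrate high control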
LXR ag 2 – activates human LXR-beta, counter-screen for DAF-12 agonists; HEK293 Gal4-LXR luciferase reporter, 24 h; shares compounds with hgDAF-12 ag; AID 743051; 3,300 tested, under 10 active; activation, % at 6.8 µM;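 active = mean activation of the triplicate above a set limit carried over from the primary screen, none filed active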
Starred values were filed as active, the others as inactive; nt = no result shown. Shown are actives, neighbours in structure and some others; about 5.7% of the full set was active somewhere.

SMILES	DAX1 inh-1	DAX1 inh-2	AHR act	hcDAF-12 act	hgDAF-12 ag	ssDAF12 agonist	hgDAF12 ag	LXR ag 2
O=C1C(=Cc2cn(-c3ccccc3)nc2-c2ccc(OCc3ccccc3)cc2)SC(=S)N1CCS(=O)(=O)O	nt	0	nt	0	5	-1	nt	nt
O=C(NCc1cccs1)c1cc2ccccc2o1	1	-1	3	0	3	-1	nt	nt
COc1ccc(-c2cc3ccc(O)cc3oc2=O)cc1	1	3	0	5	14*	0	14*	1
Cc1cc(C(=O)NC2=NCCS2)cs1	0	3	20	5	17*	0	15*	1
Cc1c(C(=O)NCCc2ccccc2)oc2ccccc12	2	3	-3	4	16*	0	14*	1
CC(=O)Nc1ccc(N=Cc2ccc(OCc3ccccc3)cc2)cc1	1	-1	0	5	14*	0	11*	0
O=C(Nc1ccc(O)cc1)c1cc2ccccc2c(=O)s1	2	1	-2	2	14*	-1	8	0
CCOc1ccccc1NC(=O)c1nc[nH]c1C(=O)Nc1ccccc1OCC	0	nt	24	nt	nt	nt	nt	nt
Nn1c(SCc2ccc(Br)cc2)nnc1-c1n[nH]c2c1CCC2	nt	0	nt	-2	2	-1	nt	nt
CC1=C(C(=O)N2CCOCC2)C(c2cccs2)NC(=O)N1 (configuration not stated)	1	0	-3	-1	0	-1	nt	nt
CC(=O)Nc1ccc(N=Nc2ccccc2)cc1	2	4.2*	-2	5	16*	-1	15*	1
CCOc1ccccc1OCC(=O)Nc1nc2ccccc2[nH]1	1	0	2	0	-3	-1	nt	nt
Cc1ccc(-c2nc(-c3ccncc3)no2)cc1	3	1	nt	4	15*	0	15*	1
COc1ccc(NC(=O)n2ncc3c(C)cccc32)cc1OC	0	1	-7	-1	5	0	nt	nt
COc1ccc(NC(=O)COC(=O)CCC2CCCCC2)cc1	0	0	0	1	2	-1	nt	nt
Oc1c(C=Nc2ccc(Cl)cn2)sc2ccccc12	1	0	8	3	8	-1	nt	nt
CCOC(=O)c1ccc(NCc2nc3ccccc3[nH]2)cc1	1	3	14	5	15*	0	5	0
COc1ccc(/C=C/C(=O)c2ccccc2)c(OC)c1	4	2	3	5	14*	1	14*	1
Cc1ccccc1C(=O)NC(CC(C)C)C(=O)OCc1cc(=O)n2cc(Br)ccc2n1 (configuration not stated)	2	3	-1	4	14*	-1	11*	0
COc1ccc(NC(=O)CN(C)CC(=O)c2c(C)[nH]c3ccccc23)cc1	0	-2	10	-1	-4	-1	nt	nt
COC1=C/C(=C/c2c(N)n3nc(-c4ccc(C)cc4)sc3nc2=O)C=CC1=O	-1	1	nt	6.2*	13*	1	8	0
COc1cc(CN2C(=O)C(C)ON=C2c2ccccc2F)cc(OC)c1 (configuration not stated)	nt	-1	nt	-4	0	-1	nt	nt
N/C(=N\OC(=O)C1CCCCC1)c1cccc([N+](=O)[O-])c1	1	nt	26	nt	nt	nt	nt	nt
Cc1ccc(NC(=O)c2ccc3ncsc3c2)cc1S(=O)(=O)N(C)C	nt	3	15	4	20*	0	14*	1
Cc1ccc(N(C(C)C(=O)Nc2cccc(N(C)S(C)(=O)=O)c2)S(C)(=O)=O)cc1 (configuration not stated)	2	-1	3	-2	-5	-1	nt	nt
SMILES	DAX1 inh-1	DAX1 inh-2	AHR act	hcDAF-12 act	hgDAF-12 ag	ssDAF12 agonist	hgDAF12 ag	LXR ag 2
O=C(Cn1c(NCCO)nc2ccccc21)c1ccc(Cl)cc1	1	0	4	1	0	-1	nt	nt
Cc1ccc(C)c(N2CCN(S(=O)(=O)c3ccc4c(c3)CC(C)N4C(=O)C3CC3)CC2)c1 (configuration not stated)	1	1	-1	1	1	0	nt	nt
Cc1ccc2nc3sc(C(=O)N4CCN(C)CC4)cc3cc2c1	nt	nt	nt	0	2	-2	nt	nt
O=C(CCOc1ccccc1)N1CCCC(Nc2ccccc2)C1 (configuration not stated)	2	1	nt	-3	1	-1	nt	nt
CN(C)c1ccc(C(C#N)c2ccccc2)nn1 (configuration not stated)	0	2	4	6.1*	21*	2.1*	1	0
COc1ccccc1-c1cc(C(=O)N2CCOCC2)no1	3	2	11	3	17*	0	12*	0
CC(=O)Nc1cccc(-c2csc(Nc3ncccn3)n2)c1	nt	2	nt	5	19*	1.1*	16*	1
COc1ccc(NC(=O)c2cc3ccccc3cc2O)cc1	2	1	23	3	15*	0	16*	0
O=C(O)CCC(=O)Nc1ccccc1C(=O)NCCc1ccccc1	1	2	16	5.9*	19*	1	7	0
Cc1ccc(-n2[nH]c3c4c(ccc3c2=O)C(=O)c2ccccc2C4=O)cc1	-1	-1	0	-2	1	-1	nt	nt
O=C(O)c1cccc(-c2nnn(Cc3ccccc3)n2)c1	-1	2	0	5.7*	15*	1	11*	1
Cc1nn(C)c(C(=O)NC2C3CC4CC(C3)CC2C4)c1Cl (configuration not stated)	-1	0	4	-1	2	-1	nt	nt
Cc1ccc(NC(=O)C(=O)N2CCCC2)cc1Cl	3	3	5	2	15*	0	13*	0
COc1ccc(C/C(C)=N/NS(=O)(=O)c2ccc(Br)cc2)cc1	2	0	4	0	5	0	nt	nt
Cc1cc(NC(=O)CN2CCCCC2)no1	1	0	0	-1	14*	0	1	0
O=C(CSc1nnc(NC(=O)C2CC2)s1)Nc1cccc(F)c1	0	-1	4	-1	1	-1	nt	nt
O=C(NNC(=S)Nc1ccccc1)c1ccc(O)cc1	6.0*	3	9	2	15*	0	12*	1
N/C(=N\OC(=O)c1ccc([N+](=O)[O-])cc1)c1cccnc1	1	0	-2	0	2	-1	nt	nt
CCCC(C)C(=O)Nc1nc(C)c(-c2csc(Nc3cc(Cl)ccc3C)n2)s1 (configuration not stated)	-1	0	41	-1	-2	-1	nt	nt
O=C(NCc1ccccc1)c1cccc(COc2ccc3c(c2)CCC3)c1	-4	2	-4	3	21*	-1	17*	1
CCCCn1c2ccc(C)cc2c2nnc(SCCN3CCCCC3)nc21	0	0	nt	-3	-1	-2	nt	nt
Nc1ccccc1NC(=O)NC(=O)c1ccccc1	4.6*	2	5	1	16*	2.0*	16*	0

Compound activity as filed in PubChem BioAssay.
